# Laboratory results as given in PubChem BioAssay (EPA / NIEHS).
# Inconclusive results are not listed. Activity calls are given as the source filed them. How the source made its calls: active means hit-call score of the fitted dose curve at least 0.9, where 1 is the maximum; inconclusive means response in the unintended direction; inactive means score below 0.9.
# Biological target: human Serotonin, 5-Hydroxytryptamine Receptor 2A (5HT2A), HTR2A (gene 3356) (UniProt P28223)
# Assay: NVS_GPCR_h5HT2A: NovaScreen (NVS) G Protein-Coupled Receptor Assay for human Serotonin, 5-Hydroxytryptamine Receptor 2A (5HT2A) (AID 2283249)
# In short: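 Radioligand displacement on human cortex tissue extract, counted by filtration and scintillation 1.5 h post-dosing. Initial single-concentration screen at 25 uM in duplicate, concentration series in follow-up; DMSO as baseline.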
# Sequence of human Serotonin, 5-Hydroxytryptamine Receptor 2A (5HT2A), HTR2A (gene 3356) (P28223 whole entry, looked up): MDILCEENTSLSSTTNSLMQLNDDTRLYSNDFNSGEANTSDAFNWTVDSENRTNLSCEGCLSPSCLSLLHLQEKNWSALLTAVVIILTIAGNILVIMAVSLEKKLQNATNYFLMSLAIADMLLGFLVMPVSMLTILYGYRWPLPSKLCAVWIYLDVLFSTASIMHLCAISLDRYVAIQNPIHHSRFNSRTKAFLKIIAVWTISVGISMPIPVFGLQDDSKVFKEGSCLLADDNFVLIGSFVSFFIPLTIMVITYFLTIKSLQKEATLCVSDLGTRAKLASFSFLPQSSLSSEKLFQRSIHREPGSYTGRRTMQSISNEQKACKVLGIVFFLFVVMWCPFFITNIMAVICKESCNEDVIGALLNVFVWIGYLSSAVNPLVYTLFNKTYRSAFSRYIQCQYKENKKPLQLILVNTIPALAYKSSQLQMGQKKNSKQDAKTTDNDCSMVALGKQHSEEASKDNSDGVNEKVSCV
Compound,outcome,AC50
CCC(C)N(C)C(=O)c1cc2ccccc2c(-c2ccccc2Cl)n1 (stereo not drawn),inactive,
CSc1ccc(Oc2ccc(S(N)(=O)=O)cc2CN(C)C)cc1C,,13.4 µM (active)
Cc1occc(=O)c1O,inactive,
C=CCc1ccc(OC)c(OC)c1,inactive,

# Test system: guinea pig Muscarinic, Peripheral (Mperiperal) Receptor, Non-selective Binding, gene 100379235
# Assay: NVS_GPCR_gMPeripheral_NonSelective: NovaScreen (NVS) G Protein-Coupled Receptor Assay for guinea pig Muscarinic, Peripheral (Mperiperal) Receptor, Non-selective Binding (AID 2283250)
# In short: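 Screened in duplicate at 25 uM, hits retested in concentration series to 50 uM max, using bladder membrane radioligand displacement from guinea pig. Filtration and scintillation counting 1 h post-dose, fitted relative to DMSO.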
Compound,outcome,AC50
NC(=Nc1ccccc1)Nc1ccccc1,inactive,
CCCC[C@H]1CN(CC2CCOCC2)C(=O)OC12CCN(C1(C)CCN(C(=O)c3c(C)ncnc3C)CC1)CC2,,3.04 µM (active)
CCc1nc(N)nc(N)c1-c1ccc(Cl)cc1,inactive,

# Biological target: human Serotonin, 5-Hydroxytryptamine Receptor 5A (5HT5A), HTR5A (gene 3361) (UniProt P47898)
# Sequence (P47898 whole entry, looked up): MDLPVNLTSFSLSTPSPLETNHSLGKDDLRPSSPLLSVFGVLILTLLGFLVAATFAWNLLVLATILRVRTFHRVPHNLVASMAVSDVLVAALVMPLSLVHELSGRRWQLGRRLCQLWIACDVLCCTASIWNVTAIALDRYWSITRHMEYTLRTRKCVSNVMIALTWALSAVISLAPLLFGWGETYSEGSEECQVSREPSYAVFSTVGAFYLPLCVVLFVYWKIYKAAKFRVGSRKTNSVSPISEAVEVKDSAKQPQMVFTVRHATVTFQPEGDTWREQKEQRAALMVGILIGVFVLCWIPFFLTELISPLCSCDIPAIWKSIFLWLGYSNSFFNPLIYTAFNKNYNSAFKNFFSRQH
# Assay: NVS_GPCR_h5HT5A: NovaScreen (NVS) G Protein-Coupled Receptor Assay for human Serotonin, 5-Hydroxytryptamine Receptor 5A (5HT5A) (AID 2283251)
# In short: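 Membranes from HEK293 cells, radioligand binding read by filtration and scintillation after 1 h. Single-concentration duplicate testing at 25 uM, then concentration-response for actives; positive-direction fitting relative to DMSO.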
Compound,AC50,outcome
CCC(C)N(C)C(=O)c1cc2ccccc2c(-c2ccccc2Cl)n1 (stereo not drawn),15.9 µM (active),
Cc1cc(Cc2ccc(N)c(C)c2)ccc1N,,inactive
CSc1ccc(Oc2ccc(S(N)(=O)=O)cc2CN(C)C)cc1C,7.53 µM (active),
O=C(O)c1[nH]n(-c2ccc(S(=O)(=O)O)cc2)c(=O)c1N=Nc1ccc(S(=O)(=O)O)cc1,,inactive
CC(=O)O[C@]1(C(C)=O)CC[C@H]2[C@@H]3C=C(Cl)C4=CC(=O)[C@@H]5C[C@@H]5[C@]4(C)[C@H]3CC[C@@]21C,,inactive
CCc1nc(N)nc(N)c1-c1ccc(Cl)cc1,,inactive

# Biological target: human Adenosine A1 Receptor (AdoRA1), ADORA1 (gene 134) (UniProt P30542)
# Sequence (P30542 whole entry, looked up): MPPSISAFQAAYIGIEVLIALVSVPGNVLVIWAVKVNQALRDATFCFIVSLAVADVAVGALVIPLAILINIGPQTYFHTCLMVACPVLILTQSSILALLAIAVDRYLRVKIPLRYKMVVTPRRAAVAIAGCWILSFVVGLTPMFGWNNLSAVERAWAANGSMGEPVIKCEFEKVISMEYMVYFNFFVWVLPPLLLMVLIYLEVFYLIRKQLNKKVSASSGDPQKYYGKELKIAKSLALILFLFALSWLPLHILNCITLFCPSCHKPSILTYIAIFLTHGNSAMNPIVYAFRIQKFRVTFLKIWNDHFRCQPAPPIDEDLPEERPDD
# Assay: NVS_GPCR_hAdoRA1: NovaScreen (NVS) G Protein-Coupled Receptor Assay for human Adenosine A1 Receptor (AdoRA1) (AID 2283254)
# In short: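 Membranes from human cortical tissue were incubated with radioligand and test chemical for 1 hour, then filtered and counted. Activity was taken as signal loss relative to DMSO, screened at 25 uM in duplicate before concentration-response follow-up.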
Compound,AC50,outcome
CCC(C)N(C)C(=O)c1cc2ccccc2c(-c2ccccc2Cl)n1 (stereo not drawn),6.11 µM (active),
O=C1OC(c2ccc(O)cc2)(c2ccc(O)cc2)c2ccccc21,1.03 µM (active),
C=CCCCCCCCCCCCC,,inactive

# Biological target: human Serotonin, 5-Hydroxytryptamine Receptor 7 (5HT7), HTR7 (gene 3363) (UniProt P34969)
# Sequence (P34969 whole entry, looked up): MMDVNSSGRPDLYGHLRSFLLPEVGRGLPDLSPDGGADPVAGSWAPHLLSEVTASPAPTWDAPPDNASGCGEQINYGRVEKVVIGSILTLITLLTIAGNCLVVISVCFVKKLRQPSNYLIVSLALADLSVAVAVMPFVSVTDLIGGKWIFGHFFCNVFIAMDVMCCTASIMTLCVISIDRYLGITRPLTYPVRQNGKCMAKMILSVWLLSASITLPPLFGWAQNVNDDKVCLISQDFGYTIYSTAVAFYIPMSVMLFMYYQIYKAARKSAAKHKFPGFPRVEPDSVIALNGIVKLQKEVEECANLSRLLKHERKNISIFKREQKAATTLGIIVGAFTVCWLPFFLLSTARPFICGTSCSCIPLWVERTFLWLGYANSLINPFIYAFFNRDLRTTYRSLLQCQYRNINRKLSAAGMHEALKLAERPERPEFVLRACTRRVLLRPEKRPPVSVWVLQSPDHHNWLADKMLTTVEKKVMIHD
# Assay: NVS_GPCR_h5HT7: NovaScreen (NVS) G Protein-Coupled Receptor Assay for human Serotonin, 5-Hydroxytryptamine Receptor 7 (5HT7) (AID 2283255);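 further: hits reduce specific radioligand binding relative to DMSO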
# In short: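 Filter-bound radioactivity counted after 1 h, with loss of specific radioligand binding fitted against DMSO. Membrane protein came from CHO cells expressing human 5HT7. Chemicals were tested first at 25 uM in duplicate, then in concentration series if active.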
Compound,outcome,AC50
CC(C)(C)c1ccccc1,inactive,
CSc1ccc(Oc2ccc(S(N)(=O)=O)cc2CN(C)C)cc1C,,12.5 µM (active)
O=C(O)c1[nH]n(-c2ccc(S(=O)(=O)O)cc2)c(=O)c1N=Nc1ccc(S(=O)(=O)O)cc1,inactive,
NC(=Nc1ccccc1)Nc1ccccc1,,11.8 µM (active)
CCc1nc(N)nc(N)c1-c1ccc(Cl)cc1,,4.76 µM (active)

# Biological target: human Adrenergic, Beta 1 Receptor (Adrb1), ADRB1 (gene 153) (UniProt P08588)
# Sequence (P08588 whole entry, looked up): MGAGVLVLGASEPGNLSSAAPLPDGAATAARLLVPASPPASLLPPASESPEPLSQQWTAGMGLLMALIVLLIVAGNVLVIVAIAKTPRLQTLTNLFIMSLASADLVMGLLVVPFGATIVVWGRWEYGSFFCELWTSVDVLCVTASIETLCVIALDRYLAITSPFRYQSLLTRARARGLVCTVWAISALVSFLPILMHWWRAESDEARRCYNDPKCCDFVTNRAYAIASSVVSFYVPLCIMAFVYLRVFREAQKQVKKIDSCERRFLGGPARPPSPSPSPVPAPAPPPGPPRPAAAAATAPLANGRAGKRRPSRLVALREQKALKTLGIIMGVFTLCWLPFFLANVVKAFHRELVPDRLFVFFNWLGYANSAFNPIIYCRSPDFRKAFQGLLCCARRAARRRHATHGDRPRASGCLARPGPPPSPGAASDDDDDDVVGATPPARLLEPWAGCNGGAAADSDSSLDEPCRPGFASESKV
# Assay: NVS_GPCR_hAdrb1: NovaScreen (NVS) G Protein-Coupled Receptor Assay for human Adrenergic, Beta 1 Receptor (Adrb1) (AID 2283258)
# In short: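 Membranes/protein extracted from human neuroepithelioma cells, radioligand competition binding read by filtration and scintillation 2 h post-dose. Single 25 uM duplicate screen, then concentration-response follow-up; DMSO as negative control.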
Compound,AC50,outcome
Cc1ccc(-c2cc(C(F)(F)F)nn2-c2ccc(S(N)(=O)=O)cc2)cc1,4.96 µM (active),
CCCCC(CC)COC(=O)CCCCCCCC(=O)OCC(CC)CCCC (stereo not drawn),,inactive
CC(C)c1cccc(C(C)C)c1,,inactive
CCCCCCC(CCCCCCCCCCC(=O)OCC(COC(C)=O)OC(C)=O)OC(C)=O (stereo not drawn),,inactive

# Biological target: human Adrenergic, Beta 3 Receptor (Adrb3), ADRB3 (gene 155) (UniProt P13945)
# Sequence (P13945 whole entry, looked up): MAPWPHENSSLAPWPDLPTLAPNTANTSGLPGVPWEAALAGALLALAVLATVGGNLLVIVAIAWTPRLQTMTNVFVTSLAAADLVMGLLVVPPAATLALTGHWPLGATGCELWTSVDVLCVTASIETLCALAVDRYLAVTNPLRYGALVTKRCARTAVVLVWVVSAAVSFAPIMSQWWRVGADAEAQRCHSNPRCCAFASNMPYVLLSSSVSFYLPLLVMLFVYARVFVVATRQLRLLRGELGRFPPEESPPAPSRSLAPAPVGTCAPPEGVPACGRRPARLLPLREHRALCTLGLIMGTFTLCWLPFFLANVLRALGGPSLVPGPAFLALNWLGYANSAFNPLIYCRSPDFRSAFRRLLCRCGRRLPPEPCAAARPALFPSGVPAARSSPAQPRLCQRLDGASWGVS
# Assay: NVS_GPCR_hAdrb3: NovaScreen (NVS) G Protein-Coupled Receptor Assay for human Adrenergic, Beta 3 Receptor (Adrb3) (AID 2283262)
# Experimental: NVS_GPCR_hAdrb3 is a biochemical, single-readout assay that uses extracted gene-proteins from SK-N-MC pretreated with isoproteronol and 8-bromo-cAMP in a cell-free assay. Measurements were taken 1 hour after chemical dosing in a 48-well plate.NVS_GPCR_hAdrb3 is one of one assay component(s) measured or calculated from the NVS_GPCR_hAdrb3 assay. It is designed to make measurements of radioligand binding, a form of binding reporter, as detected with scintillation counting signals by Filter-based radiodetection technology.Data from the assay component NVS_GPCR_hAdrb3 was analyzed into 1 assay endpoint. This assay endpoint, NVS_GPCR_hAdrb3, was analyzed in the positive analysis fitting direction relative to DMSO as the negative control and baseline of activity. Using a type of binding reporter, loss-of-signal activity can be used to understand changes in the binding as they relate to the gene ADRB3. Furthermore, this assay endpoint can be referred to as a primary readout, because the performed assay has only produced 1 assay endpoint. To generalize the intended target to other relatable targets, this assay endpoint is annotated to the gpcr intended target family, where the subfamily is rhodopsin-like receptor.
# Binding assays used specific radioligands (tritiated, iodinated) with non-radioactive competitive displacement ligands in agonist or antagonist protocols (as indicated) and various reference compounds and inhibitors to titrate specific binding to receptors and transporters. Most enzyme assays (CYPs, kinases, phosphatases, proteases, HDACs) used recombinant protein and specific substrates (fluorescence mostly, some colorimetric and radioactive) and inhibitors, followed by a biochemical separation of substrate and product. All assays for the biochemical HTS were initially run in duplicate at a single concentration (10 uM for CYP450 assays and 25 uM for all others). […] Each assay was run with positive and negative controls, and concurrent controls on every plate. The follow-up (secondary) screen tested active chemical-pairs in concentration series, as well as a few additional assays not tested in the primary screen, some selected negative inactives, and several cases re-run in the concentration series for confirmatory purposes.
row,Compound,outcome
1,CCCCCCCCCC[N+](C)(C)[O-],inactive
2,CSc1ccc(Oc2ccc(S(N)(=O)=O)cc2CN(C)C)cc1C,inactive
3,Cn1cnc2c1c(=O)[nH]c(=O)n2C,inactive
